# Laboratory results: PubChem BioAssay (Tox21)
# Inconclusive results are not listed. Values without a mark were called inactive. Activity calls are given as the source filed them. Calls come from the whole dose curve; as a rule, active = well fitted cell-killing curve with a large enough effect in the repeat runs; inconclusive = weak or mixed curves, or effect the other way; inactive = flat fitted curve, though single readings scatter.
# Assay: qHTS RealTime-Glo MT Cell Viability Assay in HEK293 cells - 40 hour (AID 1224874); note: nearly all actives have a fitted effect of over 50% in size
# Conditions: RealTime-Glo luminescence; max response: stronger effect = lower value
# Description: U.S. Tox21 Program National Center for Advancing Translational Sciences [NCATS] NIH Chemical Genomics Center [NCGC] U.S. Environmental Protection Agency [EPA] National Institutes of Environmental Health Sciences [NIEHS] National Toxicology Program [NTP] U.S. Food and Drug Administration [FDA] Tox21 Assay Overview: Measure of cell viability is critical in the cell-base assay. Analysis of cell viability is necessary for the characterization of cell responses to cytotoxic drugs and environmental stress. A RealTime-Glo MT Cell Viability Assay to monitor cell viability in real time of continues cell culture during 40 hours of compound treatment was used to screen Tox21 10K library compounds in Hek293 cells. The RealTime-Glo MT Cell Viability Assay is a nonlytic, homogeneous, bioluminescent method to measure cell viability in real time using a simple, plate-based method. The assay involves adding NanoLuc luciferase and a cell-permeant prosubstrate to cells in culture. Viable cells reduce the proprietary prosubstrate to generate a substrate for NanoLuc luciferase. This substrate diffuses from cells into the surrounding culture medium, where it is rapidly used by the NanoLuc Enzyme to produce a luminescent signal. The signal correlates with the number of viable cells, making the assay well suited for cytotoxicity studies.
# Tox21 Assay Protocol Summary: The mixture of Hek293 cell suspension and reagents were dispensed at 600cells/6 ul/well in 1536-well tissue culture treated black solid bottom plates using a Multidrop dispenser. After the assay plates were incubated at a 37 C/5% CO2 incubator for 5 hours, 23 nL of compounds dissolved in DMSO, positive and negative controls was transferred to the assay plate by a pintool work station. The plates were incubated at 37 C for 40 hours. The luminescence intensity were measured at 0h, 8h, 16h, 24h, 32h and 40h time points using ViewLux plate reader during compound treatment.
# % is set by controls: 0 for no effect and ±100 for the full control effect; potency is the fitted concentration of half-maximal effect.
Structure (SMILES),max response,Potency
Cc1cccc2c1ccc1ccccc12,-16.2%,
CC(CC(C)(C)C)CC(C)(C)CC(C)(C)C (stereo not given),3.32%,
CCSCC,8.26%,
C=C(C)C1CCC(C)CC1O (stereo not given),5.16%,
CC(c1cc(C(C)(C)C)cc(C(C)(C)C)c1O)c1cc(C(C)(C)C)cc(C(C)(C)C)c1O,,19.5 µM (active)
[Cl][Eu]([Cl])[Cl],-1.1%,
CSc1nnc(C(C)(C)C)c(=O)[nH]1,1.65%,
Cc1ccc(C=O)cc1,7.49%,
Cc1ccc2sc3cccc(C)c3c2c1,12.7%,
O=c1cc[nH]cc1,1.32%,
C=C(C)CCO,1.14%,
SC1CCCCC1,6.15%,
CCn1c2ccccc2c2ccccc21,-15.2%,
Nc1ccc(Cl)c([N+](=O)[O-])c1,-19.2%,
CN[C@H]1CC[C@@H](c2ccc(Cl)c(Cl)c2)c2ccc(S(N)(=O)=O)cc21,,19.5 µM (active)
COC(=O)c1ccc([N+](=O)[O-])cc1,-4.75%,
Cc1cccc(C)c1C,4%,
S=C1NC=NC2N=CNC12 (stereo not given),,17.4 µM (active)
CN(C)CCOc1ccc(/C(=C(/CCCl)c2ccccc2)c2ccccc2)cc1,,40.9 µM (active)
C/C(=N\[Si](C)(C)C)O[Si](C)(C)C,-1.35%,

Structure (SMILES),max response,Potency
C/C=C/C(=O)OCC(C)C,5.85%,
O=C(CCCCCCCCc1cccnc1)N1CCC(C=C(c2ccccc2)c2ccccc2)CC1,,21.9 µM (active)
COc1cc2ncnc(Nc3cccc(Cl)c3)c2cc1OC,-0.219%,
O=[N+]([O-])c1ccc(CO)cc1,7.7%,
CC(C)(C)c1cc(CCC(=O)OCCSCCOC(=O)CCc2cc(C(C)(C)C)c(O)c(C(C)(C)C)c2)cc(C(C)(C)C)c1O,2.76%,
CCOC=C(C(=O)OCC)C(=O)OCC,-0.307%,
CC1CCC(C(C)(C)O)CC1 (stereo not given),0.893%,
Nc1ccc(F)c([N+](=O)[O-])c1,4.61%,
Oc1ccc2c(c1)CCC2,-3.07%,
CCc1cccc(CC)c1,23.9%,
C=Cc1ccc(O)c(OC)c1,2.13%,
O=c1[nH]cccc1O,-23.7%,
CCc1c(C)cc(N)c(CC)c1N,1.8%,
CC/C=C(\C)C=O,4.52%,
Cn1ccnc1,9.06%,
CCCC(=O)c1cc(O)c(O)cc1O,1.65%,
Cc1ccc(S(=O)(=O)C(I)I)cc1,,8.71 µM (active)
CC1(C)[C@H]2CC[C@]1(C)C(=O)C2,16%,
NCc1ccco1,18.6%,
CCN(CCC#N)c1ccc(N=Nc2ccc([N+](=O)[O-])cc2)cc1,0.454%,
